# “And” between values parts separate entries of the source, which are not always exact repeats. Identical values can stand only once. Screen size: about 16,000 compounds; about 2,600 (16%) were called active. About 20% were inconclusive and are not listed. The call rests on the fitted dose curve; in most records, active means well fitted curve in the direction sought with a large enough effect; inconclusive means small, poorly fitted or top-dose-only effect, or effect the other way; inactive means no such curve, though single readings can be large or run the other way. A selection follows.
# Target: Cytochrome P450 2D6 (Homo sapiens) (UniProt P10635)
# Test: Cytochrome panel assay with activity outcomes
# Conditions: recombinant CYP, pro-luciferin dealkylation, luminescence, p450-cyp2d6; series mostly up to 57.1 µM; activity, negative = inhibition: at the top concentration
# On the % scale 0 is the no-effect control and ±100 the full control effect.
# Cytochrome P450 2D6 (Homo sapiens), sequence (P10635 whole entry, looked up): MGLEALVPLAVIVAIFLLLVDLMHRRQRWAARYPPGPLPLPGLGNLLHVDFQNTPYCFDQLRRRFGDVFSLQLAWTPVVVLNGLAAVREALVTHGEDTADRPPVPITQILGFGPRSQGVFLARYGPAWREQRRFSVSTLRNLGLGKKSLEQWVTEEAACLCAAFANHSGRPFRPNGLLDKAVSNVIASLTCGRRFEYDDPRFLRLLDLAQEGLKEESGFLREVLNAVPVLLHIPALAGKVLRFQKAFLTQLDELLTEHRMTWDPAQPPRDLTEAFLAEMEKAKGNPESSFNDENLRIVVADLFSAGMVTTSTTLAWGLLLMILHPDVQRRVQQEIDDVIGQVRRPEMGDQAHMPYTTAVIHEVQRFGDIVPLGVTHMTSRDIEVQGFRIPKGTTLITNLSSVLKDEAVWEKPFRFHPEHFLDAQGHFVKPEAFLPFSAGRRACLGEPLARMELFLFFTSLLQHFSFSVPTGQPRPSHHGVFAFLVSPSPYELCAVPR
SMILES,"activity, negative = inhibition",AC50
COc1ccc(CNc2ncnc3ccc(-c4cccnc4)cc23)c(OC)c1,,10 µM (active)
C=CCN1CCc2cc(O)c(O)cc2[C@H](c2ccccc2)C1,,0.398 µM (active)
COc1ccc(CN2CCN(C(=O)CC(C)C)CC2)c(OC)c1OC,-20.4% (inactive),
C#CCCCO/N=C1/C[C@@H](O)[C@@H](O)[C@@H]2[C@H]3C(=O)N(c4ccc(F)cc4F)C(=O)[C@@H]3CC[C@@H]12,8.28% [at 11.4 µM] (inactive),
Cc1cccc(NC(=S)N2CCC(N(C)CC3CCCO3)CC2)c1C (centres undefined),,inactive
COC(=O)[C@@H]1[C@@H]2C[C@H]3c4[nH]c5ccccc5c4CCN3C[C@@H]2CC[C@@H]1OS(=O)(=O)O,-18.5% [at 11.4 µM] (inactive),
c1nc(NCCc2cnc[nH]2)c2[nH]cnc2n1,-17.7% [at 11.4 µM] (inactive),
CCn1ccc(C(=O)NC2C(=O)N3C(C(=O)O)=C(C)CSC23)n1 (centres undefined),17% (inactive),
O=C(NCCOc1nc(N2CCOCC2)nc(N2CCOCC2)n1)Nc1ccccc1,6.07% (inactive),
COc1cccc(Cn2c(=O)c(-c3cccs3)nc3cnc(N(C)C)nc32)c1,-4.4% (inactive),
CC1(C)Cc2c(C#N)c(SCc3ccccc3)nc(N3CCOCC3)c2CO1,-9.2% (inactive),
Cc1cc(C)cc(N2C(=O)CC(Sc3nnnn3-c3ccccc3)C2=O)c1 (centres undefined),-1.09% (inactive),
COc1cccc(Nc2ncc3nc(C)c(=O)n(C4CC4)c3n2)c1,5.12% (inactive),
COc1ccc(C(=O)N2CCC3(CCN(Cc4ccc(C#N)cc4)CC3)CC2)cc1,-12.8% (inactive),
COc1ccc(Cn2c(SCc3ccccc3C)nc3cc(OC)c(OC)cc3c2=N)cc1,,1.26 µM (active)
Cc1sc(NC(=O)c2ccco2)c(C(c2ccncc2)N2CCOCC2)c1C (centres undefined),-27% (inactive),
Cc1n[nH]c(=O)nc1NCc1ccccc1Cl,-22.5% (inactive),
C#CCCCO/N=C1/C[C@@H](O)[C@@H](O)[C@@H]2[C@@H]3C(=O)N(Cc4ccccc4)C(=O)[C@H]3CC[C@@H]12,19.7% [at 11.4 µM] (inactive),
COc1ccccc1NC(=O)c1cnc2n(c1=O)CCS2,-6.14% (inactive),
O=C(N/N=C(\c1ccccc1)c1cccnc1)C(O)(c1ccccc1)c1ccccc1,-25.7% (inactive),
O=C(/C=C/c1ccc2ccccc2c1)c1ccoc1,-5.53% (inactive),
Clc1ccccc1-c1nc(NC2CCNCC2)c2ccccc2n1,2.72% (inactive),
Cc1cc(=O)oc(C)c1C(=O)NCc1ccccn1,6.42% (inactive),
COc1cc(OC)cc(C(=O)Nc2ccccc2C(=O)N2CCCC2)c1,-4.71% (inactive),
S=C(NCc1ccccn1)Nc1cccc(Cl)c1,-6.51% (inactive),

SMILES,"activity, negative = inhibition",AC50
N#CCCn1c(=O)c(-c2cccs2)nc2cnc(Nc3ccccc3)nc21,8.86% (inactive),
CN1CCN(Cc2nc3cccc4c3c([n+]2[O-])-c2ccccc2-4)CC1,-3.37% [at 11.4 µM] (inactive),
COC(=O)c1c(NC(=O)c2ccco2)sc2c1CCC2,2.66% (inactive),
COc1c(/C=N/Nc2ccc([N+](=O)[O-])cc2[N+](=O)[O-])c(C)nn1-c1ccccc1,-2.55% (inactive),
CN(Cc1ccco1)c1ncnc2ccc(-c3cccnc3)cc12,,2 µM (active)
O=C(NCCN1CCN(C(=O)C(c2ccccc2)c2ccccc2)CC1)C(=O)Nc1ccccc1,-10% (inactive),
COc1ccc(C(=O)N/C(=C/c2cccs2)C(=O)NCCCn2ccnc2)cc1OC,-6.39% (inactive),
N[C@@H](CSC(=O)c1ccccc1)C(=O)O,9.96% [at 11.4 µM] (inactive),
CCCSc1nc(NCc2ccco2)c2c3c(sc2n1)COC(C)(C)C3,,14.1 µM (active)
C=C(C)CN(CC#N)CC(=C)C,5.94% [at 11.4 µM] (inactive),
CN1CCC(N(C)C(=O)CCc2nc3ccccc3c(=O)[nH]2)CC1,5.72% (inactive),
O=[N+]([O-])c1ccc(CSCc2ccc(Cl)cc2)cc1,-20.5% [at 11.4 µM] (inactive),
CC(=O)c1cc2c(cc1NC(=O)CCCC(=O)O)OCO2,4.35% (inactive),
O=C(N/C(=C\c1cccs1)C(=O)N1CCCCCC1)c1ccccc1,36.2% (inactive),
CCCNC(=O)OC[C@@H]1O[C@H](CCON=C(C)C)C=C[C@@H]1Oc1ccc(OC)cc1,-7.52% [at 11.4 µM] (inactive),
COc1ccccc1N1CCN(C[C@@H](O)COc2cccc3ccccc23)CC1,,794 nM (active) and 316 nM (active) and 126 nM (active)
CCOc1ccccc1Oc1coc2cc(OC)ccc2c1=O,,0.501 µM (active)
COc1ccc(-c2nc3cnc(N4CCNCC4)nc3n(C3CC3)c2=O)cc1,1.04% (inactive),
C=CCSc1nnc(NC(=O)COc2ccc3ccccc3c2)s1,-15.8% (inactive),
CC(C)(N=NC(C)(C)C1=NCCN1)C1=NCCN1,6.75% [at 11.4 µM] (inactive),
O=C(NCCc1ccc(Cl)cc1)C1CCN(S(=O)(=O)N2CCC3(CC2)OCCO3)CC1,,14.1 µM (active)
O=P(O)(COc1ccccc1)COc1ccccc1,36% (inactive),
CCc1ccc(C(=O)COC(=O)c2cccc(N3C(=O)c4c(C)nc5ccccc5c4C3=O)c2)cc1,0.173% (inactive),
COc1ccc(-n2c(=O)c(-c3cn(C)c4ccccc34)nc3cnc(OC)nc32)cc1,-8.38% (inactive),
Cc1ccnc(N2C(=O)C3C4CC(C(Br)C4Br)C3C2=O)c1 (centres undefined),38.8% (inactive),

SMILES,"activity, negative = inhibition",AC50
Cc1nn(-c2ccccc2)c(Cl)c1C(=O)Nc1c(C)n(C)n(-c2ccccc2)c1=O,6.41% (inactive),
C=CCn1c(-c2cccn(Cc3ccccc3)c2=O)n[nH]c1=S,4.47% (inactive),
O=C(NCCCn1ccnc1)Nc1ccc(Cl)cc1,,1.58 µM (active)
O=C(O)C[C@H]1OCC=C2C[N@@+]3([O-])CC[C@]45c6ccccc6N[C@@H]4[C@@H]1[C@H]2C[C@H]53,9.02% [at 11.4 µM] (inactive),
O=C(O)C1CC2(C1)CC(C(=O)O)C2 (centres undefined),10.8% [at 11.4 µM] (inactive),
CC1(C)OC(=O)C(=CNCC(O)c2ccccc2)C(=O)O1 (centres undefined),19.5% (inactive),
COc1ccc(C2C(C(=O)N3CCOCC3)c3ccccc3C(=O)N2c2ccc(OC)cc2)cc1 (centres undefined),-7.47% (inactive),
Cn1c(/C(C#N)=C(\O)c2ccc(S(=O)(=O)N3CCCCC3)cc2)nc2ccccc21,17.4% (inactive),
COC(=O)c1c(C)[nH]c(O)c1C=Nc1ccc(C(C)C)cc1,-5.18% (inactive),
Cn1ncc(C#N)c1/N=C/N1CCCCCC1,3.27% (inactive),
COC(=O)C/C=C1\c2ccccc2[C@H](OC)[C@H]1C,5.25% [at 11.4 µM] (inactive),
C=CCn1c(C(C)NC(=O)c2ccccc2)n[nH]c1=S (centres undefined),-13.1% (inactive),
O=C(O)c1ccc(CNCc2ccccc2)cc1,8.97% [at 11.4 µM] (inactive),
COc1ccc(CC(=O)N2CCN(c3ccc(C4=NNC(=O)CC4C)cc3)CC2)cc1 (centres undefined),-1.36% (inactive),
COc1ccccc1N1CCN(C[C@@H]2CN3C(=O)N(C)c4ccccc4C3=N2)CC1,-6.92% (inactive),
COCCNc1ncnc2ccc(-c3c(C)noc3C)cc12,-2.91% (inactive),
O=C(O)CCC(O)=C1S(=O)(=O)OCCOS1(=O)=O,-8.4% [at 11.4 µM] (inactive),
COc1ccc(NC(=O)C2CCN(C(=O)c3cccs3)CC2)c(OC)c1,16.9% (inactive),
CCOC(=O)Nc1ccc(C(=O)NCC2CCCO2)cc1 (centres undefined),-3.41% (inactive),
CCOC(=O)N1CCC(NS(=O)(=O)c2ccc3c(c2)C(C)(C)C(=O)N3C)CC1,27.5% (inactive),
CN(C)Cc1ccccc1-c1cncnc1NCc1cccs1,,12.6 µM (active)
c1ccc2cc(NCNc3ccc4ccccc4c3)ccc2c1,,1 µM (active)
COc1ccc(C(=O)N2CCC[C@@]3(CCN(c4cccc(-c5ccccc5)c4)C3)C2)cc1,-6.88% (inactive),
C[C@@H]1NCC[C@H](CC(=O)O)[C@H]1CC(=O)O,5.62% [at 11.4 µM] (inactive),
O=c1c2ccccc2nc2n1C(CSc1ccc(F)cc1)CN2 (centres undefined),0.0903% (inactive),

SMILES,"activity, negative = inhibition",AC50
CC1(C)CCCN(C(=O)c2coc(=O)c(Br)c2)C1,-10.2% (inactive),
CCNCCCNCCCNCCCNCC,8.87% (inactive),
COc1cc(CC(=O)O)c(C(C)=O)cc1OC,-1.85% (inactive),
N#CN(CC(N)=O)c1nc(N2CCCCC2)nc(N2CCCCC2)n1,,14.1 µM (active)
Cc1[nH]c2ccccc2c1-c1cc(-c2cc(-c3c(C)[nH]c4ccccc34)on2)no1,5.28% [at 11.4 µM] (inactive),
O=c1nc2ccccc2c2n1C[C@H](CN1CCN(c3ccccc3)CC1)N2,-11.1% (inactive),
NC(=O)C1(N2CCCCC2)CCN(C(=S)Nc2ccc(Cl)cc2)CC1,18.5% (inactive),
CCN(CC)c1ccc(NC(=O)c2cccnc2)c(C)c1,-9.57% (inactive),
COc1cccc([C@@H]2Oc3ccc(Br)cc3C(=O)[C@H]2O)c1,,3.16 µM (active)
Cc1nnc(NS(=O)(=O)c2ccc(N)cc2)s1,-1.12% [at 25.6 µM] (inactive),
COc1ccc(-c2cc(C(=O)Nc3cc(OC)c(OC)c(OC)c3)no2)cc1OC,-1.21% (inactive),
CC(C)Cn1c(=O)n(C)c(=O)c2[nH]cnc21,-4.45% (inactive),
COC(=O)c1sc2ccccc2c1-n1cccc1C(=O)C(=O)Nc1ccc(Cl)cc1,33.3% (inactive),
C/C(=N/Nc1ccc2ccccc2n1)c1ccccc1O,,0.794 µM (active)
NC(N)=NNC(=O)C(=O)O,7.44% [at 11.4 µM] (inactive),
O=C(O)c1ccc(C(=O)O)c(C(=O)O)c1.[NH-][C@@H]1CCCC[C@@H]1[NH-].[Pt],7.05% [at 11.4 µM] (inactive),
CC(C)C(=O)N[C@H]1CCCN1C(=O)/C=C\c1ccccc1,-5.27% [at 11.4 µM] (inactive),
O=C(Nc1nnc(SCc2c(Cl)cccc2Cl)s1)C1CCCO1 (centres undefined),-22.2% (inactive),
Cn1c(=O)c(-c2ccc(F)cc2)nc2cnc(N3CCOCC3)nc21,4.78% (inactive),
COc1ccc(/C(C)=N/NC(=O)c2ccc(CSc3cccc4cccnc34)cc2)cc1OC,-9.22% (inactive),
NC(N)=Nc1nc(CCN2C(=O)c3ccccc3C2=O)cs1,,15.8 µM (active)
CC1Cc2ccccc2N1Cc1nc2cc(C(F)(F)F)ccc2c(=O)[nH]1 (centres undefined),-35.2% (inactive),
N#CCCn1c(=O)cnc2cnc(Oc3ccccc3)nc21,2.41% (inactive),
C=CCn1c(=O)c(C(=O)NCCN(CC)CC)c(O)c2ccccc21,,4.47 µM (active)
